In PubChem BioAssay (Tox21):
Results filed as inconclusive are left out. The source made the active and inactive calls. Unless noted, calls follow the shape of the dose curve; as a rule, active = well fitted curve in the direction sought with a large enough effect in the repeat runs; inconclusive = weak or mixed curves; inactive = no such curve, though single readings can be large; an effect the other way counts as inactive or inconclusive.

What was measured:
[1] = qHTS assay for small molecules that induce genotoxicity in human embryonic kidney cells expressing luciferase-tagged ATAD5 (AID 651632); also: nearly all actives have a fitted effect of over 15% in size
Procedure, shortened: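 ATAD5-luc HEK293T, 2,000 cells/well; cpd or DMSO pin-transferred; 16 hr, 37C/5% CO2; Amplite 30 min RT; luminescence.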

[2] = qHTS assay for small molecule agonists of the p53 signaling pathway - cell viability (AID 651633; calls by dose curve;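 also: p53RE-bla HCT reporter cells with a stable beta-lactamase p53 reporter; series mostly up to about 83 µM; nearly all actives have a fitted effect of over 30% in size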)
Procedure, shortened: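 p53RE-bla cells were treated with compound for 16 hours at 37 C. Cytotoxicity was then measured as CellTiter-Glo luminescence after 30 min at room temperature.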

[3] = qHTS assay for small molecules that induce genotoxicity in human embryonic kidney cells expressing luciferase-tagged ATAD5 - cell viability (AID 651634; calls by dose curve; also: nearly all actives have a fitted effect of over 25% in size)
Procedure, shortened: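 Fluorescence from CellTiter-Fluor, reporting protease activity within live cells, served as the viability read-out. HEK293T cells carrying luciferase-tagged ATAD5 had been treated with compound for 15.5 hr at 37C.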

[4] = qHTS assay for small molecule disruptors of the mitochondrial membrane potential - cell viability (AID 720634; calls by dose curve;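 also: human HepG2 liver cancer cells; series mostly up to about 83 µM; nearly all actives have a fitted effect of over 20% in size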)
Procedure, shortened: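 Cells: HepG2, 2,000/well, attached overnight. Compound 1 hr, 37 C/5% CO2. +m-MPI dye, +CellTiter-Glo 30 min RT. Readout: luminescence (ATP).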

[5] = qHTS assay for small molecule disruptors of the mitochondrial membrane potential (AID 720635)
Procedure, shortened: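 HepG2 cells exposed to compound 1 hr at 37C, then Mito-MPS dye 30 min. Ratio read of aggregate (540/590 nm) versus monomer (490/535 nm) fluorescence.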

[6] = qHTS assay to test for compound auto fluorescence at 590 nm (red) in HepG2 cells (AID 720674)
Procedure, shortened: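 Seeding: 2,000 HepG2 cells/well, MEM/10% FBS, overnight 37 C. Dosing: compound vs DMSO. Incubation: 1 hr, 37 C, 5% CO2. Read: fluorescence 540 ex/590 em, Rose Bengal sodium as red reference.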

[7] = qHTS assay to test for compound auto fluorescence at 535 nm (green) in HepG2 cells (AID 720675)
[8] = qHTS assay to test for compound auto fluorescence at 460 nm (blue) in HEK293 cells (AID 720678)
Procedure, shortened: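 HEK293 cells (2,000 per well, medium with 10% dialyzed FBS) attached for 4-5 hr at 37C, then received compound and stood overnight at 37C, 5% CO2. Blue fluorescence was read at Ex/Em 405/460 nm and expressed relative to triamterene.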

[9] = qHTS assay to test for compound auto fluorescence at 590 nm (red) in HEK293 cells (AID 720679)
Procedure, shortened: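 HEK293 cells (2,000/well, medium with 10% dialyzed FBS) attached for 4-5 hr at 37C, received 23 nL compound and were incubated overnight at 37C, 5% CO2. Red fluorescence was then read at 540/590nm Ex/Em, referenced to Rose Bengal sodium.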

[10] = qHTS assay to test for compound auto fluorescence at 535 nm (green) in HEK293 cells (AID 720680)
[11] = qHTS assay to test for compound auto fluorescence at 460 nm (blue) in HEK293 cell free culture (AID 720681)
Procedure, shortened: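 Compounds were added to cell-free DMEM with 10% FBS and fluorescence read directly. The blue channel used 405 nm excitation and 460 nm emission, with triamterene as the reference fluorophore.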

[12] = qHTS assay to test for compound auto fluorescence at 535 nm (green) in HEK293 cell free culture (AID 720682)
Procedure, shortened: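 Cell-free medium (DMEM, 10% FBS) receives compound or DMSO by pintool. Plate read directly at Ex 485/Em 535 nm. Signal converted to fluorescein equivalency.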

[13] = qHTS assay to test for compound auto fluorescence at 590 nm (red) in HEK293 cell free culture (AID 720683)
Procedure, shortened: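 Cell-free wells of DMEM with 10% FBS received compound, and intrinsic fluorescence was read at excitation/emission 540/590 nm. Values expressed as equivalence to Rose Bengal sodium.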

[14] = qHTS assay to test for compound auto fluorescence at 590 nm (red) in HepG2 cell free culture (AID 720684)
Procedure, shortened: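 Compounds are added to culture medium (MEM, 10% FBS) lacking cells, then fluorescence is read at excitation 540 nm, emission 590 nm, with Rose Bengal sodium as the equivalency standard.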

[15] = qHTS assay to test for compound auto fluorescence at 460 nm (blue) in HepG2 cell free culture (AID 720685)
Procedure, shortened: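 Compound (23 nL) or DMSO pinned into cell-free MEM with 10% FBS; blue fluorescence read at 405/460 nm excitation/emission, expressed as auto-fluorescence equivalency to triamterene.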

[16] = qHTS assay to test for compound auto fluorescence at 535 nm (green) in HepG2 cell free culture (AID 720686)
[17] = qHTS assay to test for compound auto fluorescence at 460 nm (blue) in HepG2 cells (AID 720687)
Procedure, shortened: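 HepG2 cells in MEM with 10% FBS, attached overnight at 37 C, were exposed to compound or DMSO for 1 hr at 37 C, 5% CO2. Blue fluorescence was read at 405/460 nm, with triamterene as reference fluorophore.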

[18] = target: Glucocorticoid receptor (Homo sapiens) (UniProt P04150); experiment: qHTS assay to identify small molecule agonists of the glucocorticoid receptor (GR) signaling pathway (AID 720691; active = well fitted activation curve with a large enough effect in the signal ratio in the repeat runs, not every such curve was filed as active; the % refers to the signal ratio)
Procedure, shortened: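 Fluorescence intensity from LiveBLAzer B/G FRET substrate (2 h, room temperature) reports beta-lactamase expression driven by the glucocorticoid response element in GR-bla HeLa cells after 18 h compound exposure at 37 C.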

[19] = target: Glucocorticoid receptor (Homo sapiens) (UniProt P04150); experiment: qHTS assay to identify small molecule antagonists of the glucocorticoid receptor (GR) signaling pathway (AID 720692; active = well fitted inhibition curve with a large enough effect in the signal ratio in the repeat runs, not every such curve was filed as active; the % refers to the signal ratio)
Procedure, shortened: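 HeLa GR-bla cells; cmpd + dex 5 nM final, 18 h 37 C; LiveBLAzer B/G FRET substrate 2 h RT; fluorescence intensity read. Antagonist mode, qHTS.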

[20] = qHTS assay for small molecule agonists of the p53 signaling pathway (AID 651631; calls by dose curve; also: nearly all actives have a fitted effect of over 15% in size)
Procedure, shortened: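 p53RE-bla HCT-116 cells; compounds 16 h, 37 °C; LiveBLAzer B/G FRET substrate 2 h RT; fluorescence intensity read-out, qHTS format.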

Measured: Potency

Glucocorticoid receptor (Homo sapiens), sequence (P04150 whole entry, looked up): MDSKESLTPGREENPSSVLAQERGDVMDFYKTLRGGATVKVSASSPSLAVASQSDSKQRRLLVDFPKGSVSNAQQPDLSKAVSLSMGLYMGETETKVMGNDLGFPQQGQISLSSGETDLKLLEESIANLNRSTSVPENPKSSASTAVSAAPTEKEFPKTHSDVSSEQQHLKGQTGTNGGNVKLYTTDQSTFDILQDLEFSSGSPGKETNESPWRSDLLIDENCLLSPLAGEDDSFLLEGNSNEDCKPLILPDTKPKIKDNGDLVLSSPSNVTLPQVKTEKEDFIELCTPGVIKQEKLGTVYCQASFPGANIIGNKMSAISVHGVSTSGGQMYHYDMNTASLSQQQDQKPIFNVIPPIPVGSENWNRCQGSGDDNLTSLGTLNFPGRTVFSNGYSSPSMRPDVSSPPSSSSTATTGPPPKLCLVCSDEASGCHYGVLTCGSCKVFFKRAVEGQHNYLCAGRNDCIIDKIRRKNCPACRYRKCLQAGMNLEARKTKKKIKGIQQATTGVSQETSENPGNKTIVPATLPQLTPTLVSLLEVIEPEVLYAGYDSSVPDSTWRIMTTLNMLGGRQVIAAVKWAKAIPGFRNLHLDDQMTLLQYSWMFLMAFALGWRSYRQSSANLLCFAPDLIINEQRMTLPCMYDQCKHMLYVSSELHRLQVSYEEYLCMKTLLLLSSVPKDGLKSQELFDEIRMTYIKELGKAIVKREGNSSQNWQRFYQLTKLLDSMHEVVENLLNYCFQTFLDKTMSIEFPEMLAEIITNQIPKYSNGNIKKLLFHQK

Nc1nc(Cl)cc(Cl)n1
not listed: [20]
inactive: all other assays above

COC(=O)C(c1ccccc1Cl)N1CCc2sccc2C1 (stereo not drawn)
not listed: [2] | [13]
inactive: all other assays above

COc1cc2nc(N3CCN(C(=O)C4CCCO4)CC3)nc(N)c2cc1OC (stereo not drawn)
not listed: [4] | [5] | [7] | [16]
inactive: all other assays above
